Measured values taken from PubChem BioAssay AID1159580 (chemical genetic matrix, 2015).
“And” between values parts separate entries of the source, which are not always exact repeats. Equal values may be shown once. The whole screen tested about 5,500 compounds, of which about 2,000 (36%) were called active. Roughly 18% stayed inconclusive and do not appear here. Cut-off read from the data, not from the text of the source: active = normalized growth mostly below about 0.91 (no sharp cut-off); inconclusive = no clear call, values can overlap the other calls; inactive = mostly above about 0.92. The list shows a part of the results.

Test: chemical genetic growth profiling, strain panel (AID 1159580);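 note: tested at 20 µM; growth read once vehicle control cultures reached saturation at 30 °C; 1 = growth at the plate median or of vehicle wells; lower values mean less growth of the strain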
Conditions: growth OD

Measured: normalized growth

Cc1cc(C(C)(C)C)c(O)c(C)c1CC1=NCCN1
inactive: S. cerevisiae deletion strains, locus YJR066W, strain TOR1, active compounds read low 0.928 | S. cerevisiae deletion strains, locus YJR075W, strain HOC1, active compounds read low 0.995 | S. cerevisiae deletion strains, locus YKL009W, strain mrt4, active compounds read low 1.01 | S. cerevisiae deletion strains, locus YKL068W, active compounds read low 1 | S. cerevisiae deletion strains, locus YKL085W, strain MDH1 (second series), active compounds read low 1 | S. cerevisiae deletion strains, locus YKL085W, strain MDH1, active compounds read low 1 | S. cerevisiae deletion strains, locus YKL160W, strain elf1, active compounds read low 1.02 | S. cerevisiae deletion strains, locus YKL190W, strain CNB1, active compounds read low 0.991 | S. cerevisiae deletion strains, locus YKR001C, strain vps1, active compounds read low 1.02 | S. cerevisiae deletion strains, locus YKR026C, strain gcn3, active compounds read low 1.01 | S. cerevisiae deletion strains, locus YKR091W, strain srl3, active compounds read low 0.996 | S. cerevisiae deletion strains, locus YLL001W, strain dnm1, active compounds read low 1.01 | S. cerevisiae deletion strains, locus YLL026W, active compounds read low 1.02 | S. cerevisiae deletion strains, locus YLL041C, strain sdh2, active compounds read low 1.01 | S. cerevisiae deletion strains, locus YLR027C, strain aat2, active compounds read low 1 | S. cerevisiae deletion strains, locus YLR039C, strain RIC1, active compounds read low 1.01 | S. cerevisiae deletion strains, locus YLR058C, strain SHM2, active compounds read low 0.991 | S. cerevisiae deletion strains, locus YLR102C, strain apc9, active compounds read low 1 | S. cerevisiae deletion strains, locus YLR113W, strain HOG1, active compounds read low 0.997 | S. cerevisiae deletion strains, locus YLR221C, strain rsa3, active compounds read low 1.01 | S. cerevisiae deletion strains, locus YLR258W, strain gsy2, active compounds read low 1 | S. cerevisiae deletion strains, locus YLR262C, strain YPT6 (second series), active compounds read low 1.02 | S. cerevisiae deletion strains, locus YLR262C, strain YPT6, active compounds read low 0.974 | S. cerevisiae deletion strains, locus YLR268W, strain sec22, active compounds read low 1.01 | S. cerevisiae deletion strains, locus YLR320W, strain mms22, active compounds read low 1.02 | S. cerevisiae deletion strains, locus YLR330W, strain CHS5, active compounds read low 0.999 | S. cerevisiae deletion strains, locus YLR342W, strain FKS1 (second series), active compounds read low 0.984 | S. cerevisiae deletion strains, locus YLR342W, strain FKS1, active compounds read low 1 | S. cerevisiae deletion strains, locus YLR357W, strain rsc2, active compounds read low 1.02 | S. cerevisiae deletion strains, locus YLR370C, strain arc18, active compounds read low 1.01 | S. cerevisiae deletion strains, locus YLR371W, strain rom2, active compounds read low 1.01 | S. cerevisiae deletion strains, locus YLR384C, strain iki3, active compounds read low 1.02 | S. cerevisiae deletion strains, locus YLR418C, strain cdc73, active compounds read low 1.02 | S. cerevisiae deletion strains, locus YML016C, strain PPZ1, active compounds read low 0.998 | S. cerevisiae deletion strains, locus YML032C, strain rad52, active compounds read low 0.999 | S. cerevisiae deletion strains, locus YML120C, strain ndi1, active compounds read low 1.01 | S. cerevisiae deletion strains, locus YML124C, strain tub3, active compounds read low 1.02 | S. cerevisiae deletion strains, locus YMR058W, strain fet3, active compounds read low 1.01 | S. cerevisiae deletion strains, locus YMR078C, strain ctf18, active compounds read low 1.02 | S. cerevisiae deletion strains, locus YMR125W, strain sto1, active compounds read low 1 | S. cerevisiae deletion strains, locus YMR129W, active compounds read low 1 | S. cerevisiae deletion strains, locus YMR205C, strain PFK2, active compounds read low 1.04 | S. cerevisiae deletion strains, locus YMR223W, strain ubp8, active compounds read low 1 | S. cerevisiae deletion strains, locus YMR231W, strain pep5, active compounds read low 1.01 | S. cerevisiae deletion strains, locus YMR263W, strain SAP30, active compounds read low 1 | S. cerevisiae deletion strains, locus YMR307W, strain GAS1, active compounds read low 0.985 and 0.998 | S. cerevisiae deletion strains, locus YNL067W, strain RPL9B, active compounds read low 0.988 | S. cerevisiae deletion strains, locus YNL071W, strain lat1, active compounds read low 1 | S. cerevisiae deletion strains, locus YNL128W, strain TEP1, active compounds read low 0.998 and 1.04 | S. cerevisiae deletion strains, locus YNL153C, strain GIM3, active compounds read low 0.996 and 1.01 | S. cerevisiae deletion strains, locus YNL175C, strain NOP13, active compounds read low 1 | S. cerevisiae deletion strains, locus YNL183C, strain NPR1, active compounds read low 0.936 | S. cerevisiae deletion strains, locus YNL197C, strain WHI3, active compounds read low 1.01 | S. cerevisiae deletion strains, locus YNL209W, strain ssb2, active compounds read low 1 | S. cerevisiae deletion strains, locus YNL224C, strain SQS1, active compounds read low 1.02 | S. cerevisiae deletion strains, locus YNL233W, strain BNI4, active compounds read low 1 | S. cerevisiae deletion strains, locus YNL248C, strain rpa49, active compounds read low 0.997 | S. cerevisiae deletion strains, locus YNL250W, strain rad50, active compounds read low 1.01 | S. cerevisiae deletion strains, locus YNL271C, strain bni1, active compounds read low 1.02 | S. cerevisiae deletion strains, locus YNL298W, strain CLA4, active compounds read low 0.982 | S. cerevisiae deletion strains, locus YNL307C, strain MCK1, active compounds read low 1.01 | S. cerevisiae deletion strains, locus YNL322C, strain KRE1 (second series), active compounds read low 1.03 | S. cerevisiae deletion strains, locus YNL322C, strain KRE1, active compounds read low 0.998 | S. cerevisiae deletion strains, locus YNR049C, strain mso1, active compounds read low 1.01 | S. cerevisiae deletion strains, locus YNR052C, strain pop2, active compounds read low 1.02 | S. cerevisiae deletion strains, locus YOL006C, strain TOP1, active compounds read low 1.01 | S. cerevisiae deletion strains, locus YOL012C, strain htz1 1.23 | S. cerevisiae deletion strains, locus YOL147C, strain pex11, active compounds read low 1.01 | S. cerevisiae deletion strains, locus YOR001W, strain rrp6, active compounds read low 0.97 | S. cerevisiae deletion strains, locus YOR061W, strain CKA2, active compounds read low 1 | S. cerevisiae deletion strains, locus YOR069W, strain VPS5, active compounds read low 0.997 | S. cerevisiae deletion strains, locus YOR070C, strain gyp1, active compounds read low 1.01 | S. cerevisiae deletion strains, locus YOR080W, strain dia2, active compounds read low 1 | S. cerevisiae deletion strains, locus YOR083W, strain WHI5 (second series), active compounds read low 1.02 | S. cerevisiae deletion strains, locus YOR083W, strain WHI5, active compounds read low 1.03 | S. cerevisiae deletion strains, locus YOR106W, strain vam3, active compounds read low 1.02 | S. cerevisiae deletion strains, locus YOR136W, strain idh2, active compounds read low 1 | S. cerevisiae deletion strains, locus YOR144C, strain elg1, active compounds read low 1 | S. cerevisiae deletion strains, locus YOR184W, strain ser1, active compounds read low 1.01 | S. cerevisiae deletion strains, locus YOR231W, strain MKK1, active compounds read low 1.01 | S. cerevisiae deletion strains, locus YOR265W, strain rbl2, active compounds read low 1 | S. cerevisiae deletion strains, locus YOR270C, strain vph1, active compounds read low 1.01 | S. cerevisiae deletion strains, locus YOR290C, strain snf2, active compounds read low 1.03 | S. cerevisiae deletion strains, locus YOR316C, strain cot1, active compounds read low 1 | S. cerevisiae deletion strains, locus YPL051W, strain arl3, active compounds read low 1.02 | S. cerevisiae deletion strains, locus YPL055C, strain LGE1, active compounds read low 0.983 | S. cerevisiae deletion strains, locus YPL078C, strain atp4, active compounds read low 1.01 | S. cerevisiae deletion strains, locus YPL106C, strain sse1, active compounds read low 1.04 | S. cerevisiae deletion strains, locus YPL240C, strain hsp82, active compounds read low 0.994 | S. cerevisiae deletion strains, locus YPL256C, strain CLN2, active compounds read low 0.961 | S. cerevisiae deletion strains, locus YPR119W, strain clb2, active compounds read low 1 | S. cerevisiae deletion strains, locus YPR141C, strain kar3, active compounds read low 1.01 | S. cerevisiae deletion strains, locus YPR163C, strain tif3, active compounds read low 1.02 | S. cerevisiae deletion strains, locus YPR167C, strain met16, active compounds read low 1.01 | S. cerevisiae deletion strains, strain wtn01, active compounds read low 1.01 | S. cerevisiae strains, strain wild type, active compounds read low 0.984
